From PubChem BioAssay (NCI)
About 83,000 compounds went through this panel and 20% of them were active in at least one assay; those are over-represented in the sample as a whole.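 Interpretation: 100, growth as untreated; towards 0, rising growth inhibition; 0, no net growth; 0 to -100, cell death. Compounds scoring below 10 were considered active.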 Unmarked numbers belong to inactive results. Active and inactive are the calls of the source.

system: MALME-3M melanoma; assay: NCI-60 one-dose screen, 48 h (100 = growth as untreated, 0 = no growth, -100 = all killed); settings: 10 µM unless noted

With `Nc1nc(-c2cccc([N+](=O)[O-])c2)c(N=Nc2ccccc2)s1` as the compound, how does the growth read?
The growth was 103%.

For `COc1ccc(-c2nc3ccc(-c4nnc(SCC(=O)Nc5ccc(C(=O)/C=C/c6ccc(Cl)cc6)cc5)o4)cc3[nH]2)cc1`, which growth is on record?
Its growth is 96.1%.

`CCCCCCCn1cc2c(NCCc3ccccc3)ncnc2n1` was tested. Which growth did it give?
The growth was 94.4%.

Which growth does the source give for `COc1ccc(-c2nc3cc(Cl)c(Cl)cc3n2CC(=O)N=Nc2c(O)[nH]c3ccc(OC)cc23)cc1` here?
The growth was 41.2%.

`CN1CCN(Cc2ccc(NC(=O)c3cncc(C#Cc4cnn5cccnc45)c3)cc2C(F)(F)F)CC1` was tested. Which growth did it give?
Its growth is -16.7% (active).

Which growth does the source give for `Cc1cc(C)c(N2C(=O)CC(Nc3ccc(Cl)cc3Cl)C2=O)c(C)c1` (stereo unspecified) here?
Its growth is 96.7%.

With `CC(=O)Nc1cccc(Nc2nc(N[C@@H](C)c3ccccc3)c3ccccc3n2)c1` as the compound, how does the growth read?
The growth was 47%.

Which growth does the source give for `COc1cc(-c2nn(C(C)(C)C)cc2-c2ccnc(NCCCNS(=O)(=O)c3cccc(F)c3)n2)ccc1Cl` here?
Its growth is 88.4%.

`NC(=O)c1cccc(-n2ccc3cc(NC(=O)Nc4ccc(N5CCOCC5)c(C(F)(F)F)c4)ccc32)n1` was tested. Which growth did it give?
Its growth is 12.3%.

For `O=S(=O)(Nc1cccc2ccccc12)c1ccc(-c2cnc(C3CC3)o2)cc1`, which growth is on record?
The growth was 61.4%.

`CCOC(=O)c1c(N)c(C#N)cn1-c1cc(OC)c(OC)c(OC)c1` was tested. Which growth did it give?
Its growth is 102%.

`COc1ccc([C@H]2c3[nH]c4ccccc4c3C[C@H]3C(=O)N(C4CCN(Cc5c(Cl)cccc5Cl)CC4)CC(=O)N23)c(OC)c1` was tested. Which growth did it give?
The growth was 90.6%.

For `COc1ccc2c(c1)c(-c1cc(N)n3nc(-c4cn(C)c5ccc(OC)cc45)cc3n1)cn2C`, which growth is on record?
Its growth is 98%.

With `COc1cc2c(cc1OC)C(Sc1ccc(C)cc1)c1c(nc(N)c(C#N)c1N)O2` (stereo unspecified) as the compound, how does the growth read?
Its growth is -70.7% (active).

How did the growth turn out when `C[C@@H](Nc1c(C#N)cnc2ccc(-c3cnc(Cl)c(NS(C)(=O)=O)c3)cc12)c1ccccc1` was run?
Its growth is -12.9% (active).

With `Cc1ccc(NC(=O)N[C@@H](Cc2cc(F)cc(F)c2)C(=O)NC2C(=O)N3C[C@H](O)C[C@H]3C(=O)N3CCCC[C@H]3C(=O)N[C@@H](CO)C(=O)N3C[C@H](C)C[C@H]3C(=O)O[C@H]2C)c(F)c1` (stereo partly specified) as the compound, how does the growth read?
The growth was 50.7%.

`O=C(NCc1ncc[nH]1)c1ccc(-c2nc3ccc4[nH]ncc4c3c3c2CCCC3)cc1` was tested. Which growth did it give?
Its growth is -14.7% (active).

Which growth does the source give for `c1cn2c(ccc3nc(-c4cn[nH]c4)c4c(c32)CCCC4)n1` here?
The growth was 29%.

How did the growth turn out when `O=c1[nH]c2ccccc2cc1CSc1ccccc1Nc1nccc(-c2ccc(Cl)cc2)n1` was run?
The growth was 86.1%.

Which growth does the source give for `Cn1ccnc1C(=O)/C=C/c1ccc(NC(=O)c2c(F)c(F)c(F)c(F)c2F)cc1` here?
The growth was 104%.

`Cc1noc(C)c1CSc1nc2ccccc2n1-c1ccccc1` was tested. Which growth did it give?
Its growth is 118%.

For `Cn1cc(CNc2nc3ccc(OC/C(=C/F)CN)cc3o2)ccc1=O`, which growth is on record?
The growth was 98.7%.

`CC(C)(C)CC(C)(C)n1nnnc1C(Nc1nccs1)c1cc2cccc3ccc4cccc1c4c32` (stereo unspecified) was tested. Which growth did it give?
The growth was 94%.

For `COc1ccc(/C(N)=N/C(N)=N/c2nc3ccccc3s2)cc1`, which growth is on record?
Its growth is 94.4%.

`COc1ccc(-c2nn(-c3ccc(S(C)(=O)=O)cc3)cc2/C=N/O)cc1` was tested. Which growth did it give?
Its growth is 103%.

How did the growth turn out when `CCOc1cccc(-c2nc3sccn3c2-c2ccnc(S(C)(=O)=O)n2)c1` was run?
The growth was 98.8%.

Which growth does the source give for `O=C(c1ccc(Cl)cc1)C1[C@H](c2ccc(Cl)cc2)[C@@H](c2ccccc2)NC12C(=O)Nc1ccccc12` (stereo partly specified) here?
Its growth is 78.7%.

system: MDA-MB-231 breast; assay: as above; settings: 10 µM unless noted

How did the growth turn out when `COc1cc2oc(-c3cccc(NC(=O)c4cc(N)ccc4Cl)c3)cc(=O)c2c(OC)c1OC` was run?
The growth was 87.8%.

With `CC(C)(C)n1cc(-c2ccnc(NCCCNS(=O)(=O)c3cccc(F)c3)n2)c(-c2ccc(Cl)c(O)c2)n1` as the compound, how does the growth read?
The growth was 103%.

How did the growth turn out when `COc1cccc2cc(-c3cc4ccccc4[nH]3)/c(=N\NC(=O)c3ccc(Cl)cc3)oc12` was run?
Its growth is 41.3%.

Which growth does the source give for `Nc1nc(Nc2ccccc2SSc2ccccc2Nc2nc(N)nc(-c3ccc4ccccc4c3)n2)nc(-c2ccc3ccccc3c2)n1` here?
Its growth is 60.9%.

For `O=C(CN1CCN(c2cc(=O)n(-c3ccccc3)c3ccccc23)CC1)Nc1nc(-c2ccccc2)cs1`, which growth is on record?
The growth was 62.6%.

`CC(Nc1c(C#N)cnc2ccc(-c3cnc(N)nc3)cc12)c1ccccc1` (stereo unspecified) was tested. Which growth did it give?
Its growth is 19.1%.

`CC(=O)Nc1cccc(Nc2nc(N[C@H](C)c3ccccc3)c3ccccc3n2)c1` was tested. Which growth did it give?
Its growth is 57.8%.

For `CNC1CCc2c(sc(NC(=O)c3ccc(C(C)(C)C)cc3)c2C(N)=O)C1` (stereo unspecified), which growth is on record?
Its growth is 56.8%.

With `COc1cc(OC)cc(C(=O)Nc2cccc(C#Cc3cccc4[nH]nc(N)c34)c2)c1` as the compound, how does the growth read?
Its growth is 19.1%.

With `COc1c(N2CC3CCCNC3C2)c(F)cc2c(=O)c(C(=O)N/N=C/c3ccccc3)cn(C3CC3)c12` (stereo unspecified) as the compound, how does the growth read?
Its growth is 94.9%.

Which growth does the source give for `COc1ccccc1-n1cc(C#N)c(N)c1C(=O)c1ccc(Br)cc1` here?
Its growth is 79.8%.

For `Nc1nc(-c2cccc([N+](=O)[O-])c2)c(N=Nc2ccccc2)s1`, which growth is on record?
The growth was 62%.

Which growth does the source give for `COc1ccc(-c2nc3ccc(-c4nnc(SCC(=O)Nc5ccc(C(=O)/C=C/c6ccc(Cl)cc6)cc5)o4)cc3[nH]2)cc1` here?
Its growth is 94.8%.

`CCCCCCCn1cc2c(NCCc3ccccc3)ncnc2n1` was tested. Which growth did it give?
The growth was 94%.

`COc1ccc(-c2nc3cc(Cl)c(Cl)cc3n2CC(=O)N=Nc2c(O)[nH]c3ccc(OC)cc23)cc1` was tested. Which growth did it give?
Its growth is 52%.

Which growth does the source give for `CN1CCN(Cc2ccc(NC(=O)c3cncc(C#Cc4cnn5cccnc45)c3)cc2C(F)(F)F)CC1` here?
The growth was 5.29% (active).

`Cc1cc(C)c(N2C(=O)CC(Nc3ccc(Cl)cc3Cl)C2=O)c(C)c1` (stereo unspecified) was tested. Which growth did it give?
The growth was 102%.

`CC(=O)Nc1cccc(Nc2nc(N[C@@H](C)c3ccccc3)c3ccccc3n2)c1` was tested. Which growth did it give?
Its growth is -22.1% (active).

For `COc1cc(-c2nn(C(C)(C)C)cc2-c2ccnc(NCCCNS(=O)(=O)c3cccc(F)c3)n2)ccc1Cl`, which growth is on record?
Its growth is 61%.

`NC(=O)c1cccc(-n2ccc3cc(NC(=O)Nc4ccc(N5CCOCC5)c(C(F)(F)F)c4)ccc32)n1` was tested. Which growth did it give?
The growth was 16%.

For `O=S(=O)(Nc1cccc2ccccc12)c1ccc(-c2cnc(C3CC3)o2)cc1`, which growth is on record?
Its growth is 27.6%.

For `CCOC(=O)c1c(N)c(C#N)cn1-c1cc(OC)c(OC)c(OC)c1`, which growth is on record?
Its growth is 100%.

For `COc1ccc([C@H]2c3[nH]c4ccccc4c3C[C@H]3C(=O)N(C4CCN(Cc5c(Cl)cccc5Cl)CC4)CC(=O)N23)c(OC)c1`, which growth is on record?
Its growth is 93%.

For `COc1ccc2c(c1)c(-c1cc(N)n3nc(-c4cn(C)c5ccc(OC)cc45)cc3n1)cn2C`, which growth is on record?
Its growth is 78.4%.

Which growth does the source give for `COc1cc2c(cc1OC)C(Sc1ccc(C)cc1)c1c(nc(N)c(C#N)c1N)O2` (stereo unspecified) here?
The growth was -41.4% (active).

`C[C@@H](Nc1c(C#N)cnc2ccc(-c3cnc(Cl)c(NS(C)(=O)=O)c3)cc12)c1ccccc1` was tested. Which growth did it give?
Its growth is 11.5%.

How did the growth turn out when `Cc1ccc(NC(=O)N[C@@H](Cc2cc(F)cc(F)c2)C(=O)NC2C(=O)N3C[C@H](O)C[C@H]3C(=O)N3CCCC[C@H]3C(=O)N[C@@H](CO)C(=O)N3C[C@H](C)C[C@H]3C(=O)O[C@H]2C)c(F)c1` (stereo partly specified) was run?
The growth was 38.8%.

Which growth does the source give for `O=C(NCc1ncc[nH]1)c1ccc(-c2nc3ccc4[nH]ncc4c3c3c2CCCC3)cc1` here?
The growth was 10% (active).

With `CCO/C=N/C1=C(C#N)C(c2ccc(F)cc2)c2sc3c(C)cccc3c2O1` (stereo unspecified) as the compound, how does the growth read?
Its growth is 17.8%.

`c1cn2c(ccc3nc(-c4cn[nH]c4)c4c(c32)CCCC4)n1` was tested. Which growth did it give?
The growth was 77.1%.

For `O=c1[nH]c2ccccc2cc1CSc1ccccc1Nc1nccc(-c2ccc(Cl)cc2)n1`, which growth is on record?
Its growth is 84.5%.

With `Cn1ccnc1C(=O)/C=C/c1ccc(NC(=O)c2c(F)c(F)c(F)c(F)c2F)cc1` as the compound, how does the growth read?
The growth was 108%.

For `Cc1noc(C)c1CSc1nc2ccccc2n1-c1ccccc1`, which growth is on record?
Its growth is 81.5%.

`Cn1cc(CNc2nc3ccc(OC/C(=C/F)CN)cc3o2)ccc1=O` was tested. Which growth did it give?
Its growth is 99.3%.

For `CC(C)(C)CC(C)(C)n1nnnc1C(Nc1nccs1)c1cc2cccc3ccc4cccc1c4c32` (stereo unspecified), which growth is on record?
Its growth is 97.2%.

With `COc1ccc(/C(N)=N/C(N)=N/c2nc3ccccc3s2)cc1` as the compound, how does the growth read?
The growth was 76%.

Which growth does the source give for `COc1ccc(-c2nn(-c3ccc(S(C)(=O)=O)cc3)cc2/C=N/O)cc1` here?
The growth was 96.7%.

For `CCOc1cccc(-c2nc3sccn3c2-c2ccnc(S(C)(=O)=O)n2)c1`, which growth is on record?
The growth was 101%.

For `O=C(c1ccc(Cl)cc1)C1[C@H](c2ccc(Cl)cc2)[C@@H](c2ccccc2)NC12C(=O)Nc1ccccc12` (stereo partly specified), which growth is on record?
The growth was 53.6%.
